# Source: PubChem
# Only some compounds are listed: those with a hit (about 2.3% of all), similar ones and a draw of the others.
# 12-LOX inh – inhibitors of human 12S-lipoxygenase ALOX12; purified 12hLO, xylenol orange hydroperoxide absorbance; Potency, µM (highest dose often 108 µM), inactives show top-dose activity change, negative = inhibition, most hits filed as inhibitors; hit rate 1.1% among 580,000; AID 1671190; also: % is scaled to controls: 0 for no effect and ±100 for the full control effect
#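 Hydroperoxide product was detected by ferrous iron/xylenol orange as the 573 to 405 nm absorbance ratio. Arachidonic acid at 40 uM (final) was turned over for 30 min at room temperature by 150 nM human 12hLO, pH 7.0 Hepes buffer, after 15 min compound preincubation.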
# GLP-1R agonist – agonists of human GLP-1 receptor. P43220. HEK293 GLP-1R CRE-luciferase, luminescence, 4-6 h; cells express a hypersensitive GLP-1R form. Potency, µM (highest dose often 45.6 µM), without a hit: at the highest dose activation, actives largely listed as activators. hit rate 0.007% among 380,000. AID 624172; also: % of control where 0% means no effect
# GRP78 ERSR act – ER stress response induction in glioma | U87-MG GRP78 promoter luciferase reporter, 16 h | hit rate 0.02% among 420,000 | Potency, µM, for inactives: top-dose activation, hits mostly activators; also: series mostly up to about 76 µM; % of control where 0% means no effect; nearly all actives have a fitted effect of over 35% in size
#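 Stably transfected U87-MG human glioma cells carrying a GRP78-based luminescent sensor were seeded at 1000 cells/well, pin-dosed with compounds and incubated 16 h. Luciferase reagent was then added, and end-point luminescence was read after 10 min at room temperature.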
# PTHR1 agonist – activates the human parathyroid hormone receptor PTHR1; Q03431; HEK293 GP2 PTHR1 cells, GloSensor cAMP luminescence, 1 h; Potency, µM (doses to about 115 µM), inactives show top-dose activation, usual class: activators; hit rate 0.075% among 410,000; AID 743266; also: nearly all actives have a fitted effect of over 55% in size
# Target sequence (Q03431 whole entry, looked up): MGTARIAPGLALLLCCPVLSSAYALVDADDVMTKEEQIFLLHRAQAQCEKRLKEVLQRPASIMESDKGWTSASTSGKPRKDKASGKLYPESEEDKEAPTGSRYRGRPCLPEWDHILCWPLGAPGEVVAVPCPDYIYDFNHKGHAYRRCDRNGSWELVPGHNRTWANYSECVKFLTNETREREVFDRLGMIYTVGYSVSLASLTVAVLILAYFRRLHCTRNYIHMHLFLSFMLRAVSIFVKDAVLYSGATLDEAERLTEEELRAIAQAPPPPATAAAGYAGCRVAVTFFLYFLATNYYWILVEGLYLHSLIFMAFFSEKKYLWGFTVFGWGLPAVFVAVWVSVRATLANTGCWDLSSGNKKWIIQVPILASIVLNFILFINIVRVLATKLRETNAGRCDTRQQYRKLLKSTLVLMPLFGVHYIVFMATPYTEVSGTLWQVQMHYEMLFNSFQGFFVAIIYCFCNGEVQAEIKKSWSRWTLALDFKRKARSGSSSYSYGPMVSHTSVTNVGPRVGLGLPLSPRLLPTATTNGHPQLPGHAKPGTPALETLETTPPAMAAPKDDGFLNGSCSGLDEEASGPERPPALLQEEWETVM
#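 HEK-293-derived GP2 cells expressing PTHR1 and a GloSensor cAMP reporter, 3,000/well, plated overnight, given luciferin plus IBMX (each 0.5 mM as added) for 1 h at 37 °C, then compound for 1 h at 37 °C. Luminescence was read after 15 min at room temperature.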
# GLP1R inv ag – acts as inverse agonist at human GLP-1 receptor | HEK293 GLP-1R CRE-luciferase, luminescence, 24 h; GLP-1R form is constitutively active | Potency, µM (series often up to 38.3 µM), without a hit: top-dose activity change, negative = inhibition, hits mostly inhibitors | hit rate 1.6% among 410,000 | AID 624417; also: % is scaled to controls: 0 for no effect and ±100 for the full control effect; nearly all actives have a fitted effect of over 55% in size
#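 GLP-1R inverse agonism mode: basal reporter luminescence in engineered HEK293 cells measured after one day of compound exposure at 37 deg C, with a 12 min room-temperature detection step.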
# GLS inh – blocks human kidney-isoform glutaminase activity; AID 624170; GLS enzymatic activity, qHTS titration; O94925; Potency, µM (doses to about 45.5 µM), without a hit: at the highest dose activity change, negative = inhibition, hits mostly inhibitors; hit rate 0.21% among 410,000; also: % is scaled to controls: 0 for no effect and ±100 for the full control effect
#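 Assay buffer: 45 mM KH2PO4 pH 8.2, 0.02% Tween-20. hKGA acts on L-glutamine (1 mM solution added); product glutamate is reported by an oxidase/peroxidase Amplex Red coupling, with fluorescence taken at baseline and 30 min.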
# Numbers without * were called inactive; i = inactive; ? = inconclusive; . = no result given; [ ] = remark or other dose. Calls follow the shape of the dose curve; as a rule, active = well fitted curve in the direction sought with a large enough effect; inconclusive = small, poorly fitted or top-dose-only effect, or another doubt; inactive = no such curve, though single readings can be large; an effect the other way counts as inactive or inconclusive. Potency is read from the fitted curve at half-maximal effect.
SMILES,12-LOX inh,GLP-1R agonist,GRP78 ERSR act,PTHR1 agonist,GLP1R inv ag,GLS inh
FC(F)(F)c1cc(CCN2C(=S)NC[C@@H]2Cc2ccccc2)cc(C(F)(F)F)c1,?,4%,10%,-36%,7.9µM*,-4%
CCOc1ccc(-c2cc3c(=O)n(CCNC(=O)c4ccccc4OC)ccn3n2)cc1,0%,.,.,.,.,.
CCn1c(=O)n(CC(=O)N(C)Cc2ccc(C)cc2C)c2ccccc21,-2%,.,.,.,.,.
CC1(Cc2ccccc2Cl)C(=O)Nc2ccc(OC(F)(F)F)cc21 (stereo unspecified),?,0%,-10%,-13%,10µM*,2%
Cc1cc(C)n(-c2nc3ccccc3nc2N2CCCCCC2)n1,-14%,1%,0%,?,6.3µM*,-6%
COc1cc([N+](=O)[O-])ccc1NC(=O)CC1SC(=Nc2ccc(F)cc2)N(CCC2=CCCCC2)C1=O (stereo unspecified),-12%,0%,0%,-14%,?,1%
COc1cc(/C=C/C(=O)C2C(=O)C=C(C)OC2=O)cc(OC)c1O (stereo unspecified),?,13%,-2%,-94%,48%,23%
Cc1c(C2=CCN(S(=O)(=O)c3ccc(CC(C)C)cc3)CC2)c2ccccc2n1CC(=O)N1CCCC1,1%,.,0%,45µM*,-8%,?
COc1cccc(NC(=S)N(Cc2ccc(C(=O)O)cc2)Cc2ccc(OC)c(OC)c2)c1,-21%,13%,1%,?,23%,12%
Cc1cc(=O)n2c3ccccc3nc2n1CC(=O)c1ccc(Br)cc1,-2%,.,.,.,.,.
S=c1[nH]nc(-c2ccccc2)n1/N=C/c1ccc(Cl)cc1,22µM*,12%,-2%,-31%,-6%,16µM*
Cc1ccc(/C=C2\C(=O)ON=C2c2ccccc2)o1,?,2%,1%,-24%,-3%[7.66 µM],-15%
Cc1cccc(Nc2nc(-c3ccc(O)c(O)c3)cs2)n1,28µM*,-9%,?,i,77%,?
O=c1cc(CSc2nnnn2-c2ccccc2)[nH]n1-c1ccc(F)cc1,18µM*,.,.,.,.,.
Clc1ccccc1-c1noc(-c2ccc(Br)cc2)n1,5%,.,.,.,.,.
Oc1ccccc1C1SC(c2ccccc2O)SC(c2ccccc2O)S1 (stereo unspecified),?,0%,-13%,i,1.1µM*,-5%
COc1cc(CNn2c(C)n[nH]c2=S)cc(Cl)c1OCc1ccccc1,20µM*,7%,-2%,i,-16%,-10%
Cc1cc(C)cc(NC(=S)N(Cc2ccc(Br)cc2)Cc2ccc(C(=O)O)cc2)c1,28µM*,16%,17%,-27%,?,24%
c1ccc(Nc2nc(N3CCCCC3)nc(N3CCCCC3)n2)cc1,-1%,-1%,-7%,i,10µM*,10%
COc1ccc(Br)cc1/C=c1\sc2nc(-c3ccco3)nn2c1=O,22µM*,-19%,-6%,i,1%,-2%
Cc1ccc(-c2cc(-c3ccc(C)cc3O)[nH]n2)cc1,9%,-2%,9%,-27%,?,6%
N#Cc1nc(-c2ccc(S(=O)(=O)N3CCCC3)cc2)oc1NCCc1ccccc1,-31%,.,.,.,.,.
O=C(CCc1ncc(-c2ccccc2)o1)NC1CCS(=O)(=O)C1 (stereo unspecified),33%,.,.,.,.,.
CC1(C(=O)NS(=O)(=O)c2cccc(Cl)c2)CCN1C(=O)c1cccc(F)c1 (stereo unspecified),-1%,5%,-3%,i,22%,9%
